# Data published in PubChem BioAssay (NCI).
# Compounds without any hit were thinned out: in the full panel of roughly 83,000, 20% have a hit.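 Cells were grown in 96-well plates and exposed to the test compound at a single concentration for 48 hours; results are reported as percent growth, with values below 10 considered active.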 Unmarked numbers belong to inactive results. Activity calls are given as the source filed them.
# Test system: A498 renal
# Assay: NCI-60 one-dose screen, 48 h (100 = growth as untreated, 0 = no growth, -100 = all killed)
# Settings: 10 µM unless noted
# Protocol: Growth inhibition of the A498 human tumor cell line is measured as a screen for anti-cancer activity. Cells are grown in 96 well plates and exposed to the test compound for 48 hours. Compounds are tested at a single concentration, which is 10^-5 M for most compounds. The reported endpoint is percent growth (GI% or GIPRCNT), where numbers from 0 - 100% represent growth inhibition, and numbers from -100% - 0 represent cell death. For example, a value of 40 represents 60% growth inhibition. A value of 0 means no net growth occurred over the course of the experiment. A value of -40 indicates 40% of cells at the beginning of the experiment died by the end of the experiment. A value of -100 means all cells are dead at the end of the experiment.
# NCI-60 Human Tumor Cell Lines Screen was performed using the standard one-dose NCI protocol, which is described in more detail at https://dtp.cancer.gov/discovery_development/nci-60/default.htm.
# Compounds with GIPRCNT values below 10 were considered active. Activity score was based on GIPRCNT using the following formula: […]
# Score is 0 for GIPRCNT values of 100 or above, 50 for GIPRCNT values of 0, and 100 for GIPRCNT values of -100.
row,Structure (SMILES),growth
1,COc1ccc(-c2ccc(NC(=O)Nc3ccc(Cl)c(C(F)(F)F)c3)c(C)n2)cc1,57.7%
2,O=C(Nc1ccc(-n2ccc3c(NC(=O)c4ccccc4)nccc32)cc1)Nc1ccc(Cl)c(Cl)c1,68.2%
3,c1ccc([Se]CCCN2CCN(CCC[Se]c3ccccc3)CC2)cc1,116%
4,O=C1C(SCCO)=C(SCCO)C(=O)N1c1ccc(-c2ccccc2)cc1,105%
5,Nc1nc(=S)ss1,92.5%
6,O=c1c(-c2ccc3c(c2)OCO3)coc2c(CO)c(O)ccc12,-26.7% (active)
7,COc1ccc(C2=NN(C(=O)COc3ccc(Cl)cc3)C(O)(c3cc(F)c(Cl)cc3Cl)C2)cc1 (stereo not given),95.3%
8,O=C(NOC1OC(CO)C(O)C(O)C1O)Nc1ccccc1 (stereo not given),120%
9,COc1cc(NC(C)CCCN2C(=O)c3ccccc3C2=O)c2nc(C)ccc2c1OC (stereo not given),97.5%
10,COc1cc(Cn2cc3c(c2)-c2onc(CO)c2CC3)cc(OC)c1OC,97.5%
11,Nc1ncc(-c2ccc3ncnc(Nc4cncc(Cl)c4)c3c2)cn1,0.263% (active)
12,CC(=O)CC/C=C(\C)[C@H](O)[C@H](C)C(=O)O[C@H]1C[C@H](C)C=C2C=C[C@@]3(C)O[C@@H](O)CC(=O)[C@]3(C)[C@H]21,-66.2% (active)
13,Nc1n[nH]c2cccc(C#Cc3cccc(NC(=O)c4cccc(C(F)(F)F)c4)c3)c12,14.9%
14,C/C(=N/NC(=O)Cn1c2ccccc2c2ccncc21)c1cccs1,86.5%
15,CC(=O)Nc1ccc([I+]c2ccc([N+](=O)[O-])cc2)cc1,104%
16,COc1cc2c(/C=C3/C(=O)Nc4ccc(O)cc43)c(Cl)n(Cc3cc(OC)c(OC)c(OC)c3)c2cc1C,24.9%
17,CCOc1ccc(Cc2nccc3cc(OCC)c(OCC)cc23)cc1OCC,35.5%
18,Nc1ccc(S(=O)(=O)Nc2ccnn2-c2ccccc2)cc1,107%
19,CCCC(=O)Oc1ccc(/C(=C(\C)c2ccc(Cl)cc2)c2ccc(OCCN(CC)CC)cc2)cc1,11.5%
20,COc1cc2ncn3c(=O)c4c5c(sc4nc3c2cc1OC)CCCCC5,90.9%

row,Structure (SMILES),growth
1,Nc1nc(-c2cc3c(cc2Cl)NC(=O)/C3=C/c2ccc(Cl)cc2)cs1,74.8%
2,O=c1nc(N2CCOCC2)oc2c(-c3cccc4ccccc34)cccc12,8.01% (active)
3,Cc1cn([C@]2(CF)O[C@H](CO)C2C)c(=O)[nH]c1=O (stereo not given in full),115%
4,CNCCCOc1c(Br)cc(CCNC(=O)/C(Cc2cc(Br)c(OC)c(Br)c2)=N/O)cc1Br,31.9%
5,O=C(Nc1ccc(-n2ccc3c(NC(=O)c4ccccc4)ncnc32)cc1)c1cccc(C(F)(F)F)c1,87.5%
6,O=C1COc2ccccc2C(=O)N1CCCCNc1ccccc1,97.8%
7,CCCCC(=O)Nc1nc2ccc(SCCC)cc2s1,9.34% (active)
8,O=C(Nc1ccc(F)cc1)Nc1ccc(Br)c(C(F)(F)F)c1,4.62% (active)
9,COc1ccc(-c2nn(-c3ccc(NC(=O)c4ccc(Cl)c(C(F)(F)F)c4)cc3)cc2-c2ccncc2)cc1Cl,-5.21% (active)
10,CC(C)(C)C(=O)/C=c1/[nH]c(=O)/c(=C/c2ccccc2O)s1,55.6%
11,COc1cc(/C=C2/Oc3cc4occc4c(OC)c3C2=O)ccc1OCC(=O)Nc1ccncc1,111%
12,[2H]c1nc(Nc2ncc(F)c(-c3cc(F)c4nc(C)n(C(C)C)c4c3)n2)c([2H])c([2H])c1CN1CCN(CC)CC1,44.2%
13,CCn1c(SCC(=O)c2ccc(Br)cc2)nnc1-c1cc2c([nH]c3ccccc32)c(-c2cccc(O)c2)n1,73.5%
14,CCCCN(CCCC)c1ccc(C(=N)c2ccc(N(C)C)cc2)cc1,9.81% (active)
15,Cc1cc(O[C@@H]2O[C@@H](C)[C@H](O)[C@@H](O)[C@H]2O)c2c3c(c(O[C@@H]4O[C@@H](C)[C@H](O)[C@@H](O)[C@H]4O)cc2c1)C(=O)c1c(O)cccc1C3=O,-53% (active)
16,COc1ccc(-c2cc3ccc(N(C)C)cc3nc2N)c(F)c1,47.1%
17,O=S(c1ccccc1)c1ccc2nnnn2n1 (stereo not given),86.6%
18,COc1ccc2c(c1)/C(=C/c1c(-c3cc(OC)c(OC)c(OC)c3Br)nc3sccn13)C(=O)N2,108%
19,Cc1ccc2[nH]c3nc4cccnc4c(C)c3c2c1,92.7%
20,CN1CCN(CC(O)COc2c(Br)c(Br)c(Br)c3c2OC(C)(C)C3)CC1 (stereo not given),58.1%
